Results filed as inconclusive are left out. Calls of active or inactive are those of the source. Calls come from the whole dose curve; as a rule, active = well fitted curve in the direction sought with a large enough effect; inconclusive = small, poorly fitted or top-dose-only effect, or another doubt; inactive = no such curve, though single readings can be large; an effect the other way counts as inactive or inconclusive.
Experiments:
[1] = target: Cytochrome P450 3A4 (Homo sapiens) (UniProt P08684); experiment: qHTS Assay for Inhibitors and Substrates of Cytochrome P450 3A4 (AID 884); note: potency is the fitted concentration of half-maximal effect; nearly all actives have a fitted effect of over 50% in size
Method in brief: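 20 nM human CYP3A4 with 25 uM Luciferin-PPXE (at KM) in 200 mM KPO4, preincubated 10 min with compound; NADPH regeneration started a 60 min RT reaction. Luciferin detected by luminescence, normalized to 57 uM ketoconazole as full inhibition.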

[2] = target: Cytochrome P450 3A4 (Homo sapiens) (UniProt P08684); experiment: qHTS Assay for Activators of Cytochrome P450 3A4 (AID 885); note: nearly all actives have a fitted effect of over 65% in size
Method in brief: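 Steps: enzyme/substrate mix dispensed; compound added, 10 min RT; NADPH regeneration solution added, 60 min RT; luciferin detection buffer stops reaction; 20 min later luminescence measured.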

[3] = Confirmation and Secondary Assay for Modulators of Hemoglobin Beta Chain Splicing at IVS2 654 locus (AID 910);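 note: HeLa cells stably carrying EGFP split by mutant beta-globin IVS2-654 intron; per-well total GFP intensity by laser scanning cytometry after 2-day treatment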
Method in brief: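 Readout: per-well total peak green fluorescence (488 nm ex, 500–520 nm em) from objects 5–250 µm, reflecting correct splicing of an EGFP-654 reporter. Compounds were applied for 2 days at 37 °C to overnight-plated HeLa EGFP-654 cells; controls were DMSO and 500 nM IVS2-654 PNA.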

[4] = Confirmation and Secondary Assay for Modulators of Hemoglobin Beta Chain Splicing at IVS2 705 locus (AID 930);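 note: HeLa cells stably expressing the EGFP-705 splicing reporter; GFP fluorescence per well restored by corrected splicing of the IVS2-705 intron in EGFP; series mostly up to about 46 µM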
Method in brief: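 Fluorescence gain (488 nm laser, 500-520 nm PMT) reflects restored correct splicing of a mutant IVS2-705 intron inside EGFP in stably transfected HeLa cells after 2-day compound treatment.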

[5] = target: Ubiquitin carboxyl-terminal hydrolase 1 (Homo sapiens) (UniProt O94782); experiment: Inhibitors of USP1/UAF1: Pilot qHTS (AID 504865);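 note: rhodamine fluorescence freed from ubiquitin-rhodamine substrate followed over time; top concentration of the series differs between compounds; nearly all actives have a fitted effect of over 35% in size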
Method in brief: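 Deubiquitinase activity followed as kinetic rhodamine fluorescence release from 150 nM Ub-Rho. 1 nM USP1/UAF1 with compound, after 15 min room-temperature preincubation, in HEPES pH 7.8 buffer containing TCEP, EDTA, BSA and Tween-20.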

[6] = target: Rap guanine nucleotide exchange factor 3 (Homo sapiens) (UniProt O95398); experiment: Confirmatory qHTS for antagonist of cAMP-regulated guanine nucleotide exchange factor 3 (EPAC1) (AID 1645880); note: nearly all actives have a fitted effect of over 55% in size; note: potency is the fitted concentration of half-maximal effect
Method in brief: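 Nucleotide exchange uses 100 nM EPAC1, 250 nM RAP1B-BODIPY-GDP and 50 uM GDP, with compounds in a concentration-titration series. After 5 min at room temperature, fluorescence (480 nm ex/540 nm em) is read every 5 min for 30 min. Data are normalized to control ATA and DMSO.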

[7] = target: Rap guanine nucleotide exchange factor 3 (Homo sapiens) (UniProt O95398); experiment: Confirmatory qHTS for agonist of cAMP-regulated guanine nucleotide exchange factor 3 (EPAC1) (AID 1645881);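 note: EPAC1 catalysed release of BODIPY-GDP from Rap1B seen as fluorescence loss; nearly all actives have a fitted effect of over 75% in size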
[8] = target: Rap guanine nucleotide exchange factor 4 (Homo sapiens) (UniProt Q8WZA2); experiment: Confirmatory qHTS for agonist of cAMP-regulated guanine nucleotide exchange factor 4 (EPAC2) (AID 1645884);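 note: nucleotide exchange releases bodipy-GDP from Rap1 and this lowers its fluorescence; nearly all actives have a fitted effect of over 65% in size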
[9] = target: Rap guanine nucleotide exchange factor 4 (Homo sapiens) (UniProt Q8WZA2); experiment: Confirmatory qHTS for antagonist of cAMP-regulated guanine nucleotide exchange factor 4 (EPAC2) (AID 1645885); note: nearly all actives have a fitted effect of over 25% in size
[10] = target: Rap guanine nucleotide exchange factor 3 (Homo sapiens) (UniProt O95398); experiment: Counterscreen qHTS for antagonist of cAMP-regulated guanine nucleotide exchange factor 3 (EPAC1) (AID 1645888);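 note: fluorescence loss as bound BODIPY-GDP is released from Rap1B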
Method in brief: (§1)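 Rap1B-BODIPY-GDP 250 nM + GDP 50 uM; cpds 7-pt, final 9.74 nM–152 uM (activator mode) or from 7.32 nM upwards (inhibitor mode); RT; FI 480/540 nm at 5 and 30 min, then ± cAMP, reread.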

[11] = target: Rap guanine nucleotide exchange factor 3 (Homo sapiens) (UniProt O95398); experiment: Counterscreen qHTS for agonist of cAMP-regulated guanine nucleotide exchange factor 3 (EPAC1) (AID 1645889); note: nearly all actives have a fitted effect of over 40% in size
Method in brief: as §1

Measured: Potency

Sequence of Rap guanine nucleotide exchange factor 3 (Homo sapiens) (O95398 whole entry, looked up): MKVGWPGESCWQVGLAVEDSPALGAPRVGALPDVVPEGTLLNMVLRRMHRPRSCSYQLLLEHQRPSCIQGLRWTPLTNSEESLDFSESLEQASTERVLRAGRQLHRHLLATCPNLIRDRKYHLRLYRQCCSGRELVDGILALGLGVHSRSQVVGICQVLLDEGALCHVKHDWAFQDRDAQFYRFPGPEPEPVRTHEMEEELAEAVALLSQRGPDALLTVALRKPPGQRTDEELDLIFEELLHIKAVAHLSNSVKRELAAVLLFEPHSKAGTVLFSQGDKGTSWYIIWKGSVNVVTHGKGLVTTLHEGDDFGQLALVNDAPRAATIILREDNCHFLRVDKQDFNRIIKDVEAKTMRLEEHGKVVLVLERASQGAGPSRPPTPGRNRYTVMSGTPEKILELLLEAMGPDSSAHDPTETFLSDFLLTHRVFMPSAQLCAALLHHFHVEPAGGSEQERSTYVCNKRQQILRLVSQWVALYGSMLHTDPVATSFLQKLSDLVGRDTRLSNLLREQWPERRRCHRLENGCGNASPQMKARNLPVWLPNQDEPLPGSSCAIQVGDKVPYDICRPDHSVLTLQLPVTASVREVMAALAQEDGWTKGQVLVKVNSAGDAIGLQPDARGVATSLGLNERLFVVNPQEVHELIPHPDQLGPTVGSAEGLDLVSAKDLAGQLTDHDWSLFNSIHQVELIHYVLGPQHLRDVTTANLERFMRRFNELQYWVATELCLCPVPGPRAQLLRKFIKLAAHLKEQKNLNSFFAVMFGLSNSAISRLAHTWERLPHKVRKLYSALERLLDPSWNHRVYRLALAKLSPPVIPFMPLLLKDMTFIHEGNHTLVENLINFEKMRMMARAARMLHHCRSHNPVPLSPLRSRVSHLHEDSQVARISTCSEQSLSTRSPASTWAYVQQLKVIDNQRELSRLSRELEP
Sequence of Rap guanine nucleotide exchange factor 4 (Homo sapiens) (Q8WZA2 whole entry, looked up): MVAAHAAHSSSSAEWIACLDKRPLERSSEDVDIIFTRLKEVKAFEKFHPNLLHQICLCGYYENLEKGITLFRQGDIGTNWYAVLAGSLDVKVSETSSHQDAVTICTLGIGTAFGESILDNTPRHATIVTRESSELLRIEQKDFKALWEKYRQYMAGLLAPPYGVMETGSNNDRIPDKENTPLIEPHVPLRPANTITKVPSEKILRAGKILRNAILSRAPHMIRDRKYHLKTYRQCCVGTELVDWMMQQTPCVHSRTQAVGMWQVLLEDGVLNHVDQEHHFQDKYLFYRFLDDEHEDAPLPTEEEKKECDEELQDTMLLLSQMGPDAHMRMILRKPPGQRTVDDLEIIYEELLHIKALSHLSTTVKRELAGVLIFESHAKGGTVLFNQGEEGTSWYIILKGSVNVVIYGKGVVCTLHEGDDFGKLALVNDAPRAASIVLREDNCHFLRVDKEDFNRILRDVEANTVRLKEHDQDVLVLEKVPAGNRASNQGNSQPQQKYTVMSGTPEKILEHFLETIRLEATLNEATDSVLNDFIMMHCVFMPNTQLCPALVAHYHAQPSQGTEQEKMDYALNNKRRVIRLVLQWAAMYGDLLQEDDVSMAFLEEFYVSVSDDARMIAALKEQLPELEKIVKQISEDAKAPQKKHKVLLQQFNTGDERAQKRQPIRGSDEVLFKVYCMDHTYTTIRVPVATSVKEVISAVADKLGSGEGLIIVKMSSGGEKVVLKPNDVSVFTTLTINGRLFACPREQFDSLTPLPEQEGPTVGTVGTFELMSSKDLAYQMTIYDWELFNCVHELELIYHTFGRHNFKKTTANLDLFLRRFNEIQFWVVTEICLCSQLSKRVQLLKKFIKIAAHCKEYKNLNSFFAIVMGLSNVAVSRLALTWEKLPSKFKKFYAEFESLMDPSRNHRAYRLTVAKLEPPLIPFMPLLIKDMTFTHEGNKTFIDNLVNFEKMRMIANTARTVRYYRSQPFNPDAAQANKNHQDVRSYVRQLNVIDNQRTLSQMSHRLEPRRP
Sequence of Cytochrome P450 3A4 (Homo sapiens) (P08684 whole entry, looked up): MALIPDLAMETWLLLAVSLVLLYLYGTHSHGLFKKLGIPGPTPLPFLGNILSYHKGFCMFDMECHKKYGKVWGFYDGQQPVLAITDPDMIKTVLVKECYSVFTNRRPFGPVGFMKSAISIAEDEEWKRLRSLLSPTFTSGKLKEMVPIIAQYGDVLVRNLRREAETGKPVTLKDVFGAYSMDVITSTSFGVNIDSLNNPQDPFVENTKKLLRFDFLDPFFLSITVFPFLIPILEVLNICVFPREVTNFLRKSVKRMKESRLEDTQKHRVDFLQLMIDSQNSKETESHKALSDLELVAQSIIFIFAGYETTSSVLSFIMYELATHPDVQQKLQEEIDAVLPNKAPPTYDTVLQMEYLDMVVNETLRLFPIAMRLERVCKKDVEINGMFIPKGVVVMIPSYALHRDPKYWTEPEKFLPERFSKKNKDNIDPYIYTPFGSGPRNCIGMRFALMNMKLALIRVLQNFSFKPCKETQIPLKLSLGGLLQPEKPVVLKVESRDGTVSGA
Sequence of Ubiquitin carboxyl-terminal hydrolase 1 (Homo sapiens) (O94782 whole entry, looked up): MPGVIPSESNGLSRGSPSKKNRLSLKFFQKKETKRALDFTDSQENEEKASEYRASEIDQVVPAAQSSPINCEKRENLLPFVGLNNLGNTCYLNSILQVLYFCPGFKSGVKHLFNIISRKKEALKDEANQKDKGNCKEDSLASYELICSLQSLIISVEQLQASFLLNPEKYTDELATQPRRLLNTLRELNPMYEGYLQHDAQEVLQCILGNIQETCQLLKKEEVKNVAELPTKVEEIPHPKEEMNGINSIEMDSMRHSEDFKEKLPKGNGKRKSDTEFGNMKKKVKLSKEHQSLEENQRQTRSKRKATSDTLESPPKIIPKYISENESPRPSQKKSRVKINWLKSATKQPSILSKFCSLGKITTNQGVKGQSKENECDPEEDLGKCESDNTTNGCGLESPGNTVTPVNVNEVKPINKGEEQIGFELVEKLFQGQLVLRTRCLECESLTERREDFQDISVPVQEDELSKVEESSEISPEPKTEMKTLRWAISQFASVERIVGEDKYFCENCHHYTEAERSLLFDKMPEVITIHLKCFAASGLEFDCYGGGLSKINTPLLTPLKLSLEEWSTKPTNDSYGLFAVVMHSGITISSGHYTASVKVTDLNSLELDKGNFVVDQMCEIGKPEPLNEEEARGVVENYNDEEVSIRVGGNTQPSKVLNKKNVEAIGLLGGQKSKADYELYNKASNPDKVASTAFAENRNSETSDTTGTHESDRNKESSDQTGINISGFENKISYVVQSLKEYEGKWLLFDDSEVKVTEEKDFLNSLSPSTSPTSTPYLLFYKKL

COC(=O)CC1C(C)(C)C(O)C2CC3=C4C=C(OC)OC(c5ccoc5)[C@]4(C)CCC3[C@@]1(C)C2=O (some centres not stated)
inactive: [2] | [3] | [4] | [5]
active: [1] 10 µM

CN(CCc1ccccn1)C(=O)Nc1ccc(F)cc1
inactive: [6] | [7] | [8] | [9] | [10] | [11]

COc1ccccc1OCCCSc1nc(-c2ccc(C(C)(C)C)cc2)nc2cc(=O)[nH]n12
active: [6] 67.5 µM
inactive: [7] | [8] | [9] | [10] | [11]

Source: PubChem BioAssay (NCATS)
